Among the data in the supplement of paper PMC10981050 are cell viability values, retold here.

The structures appear in SMILES notation. “And” between values parts separate entries of the source, which are not always exact repeats. Equal values may be shown once. Where a name gives a salt, the structure may show the parent alone.

Test in all cases: cell viability relative to vehicle control; higher = less cytotoxic
Settings in all cases: 10 µM

Assay [1] concerns K562. The method, boiled down:
(§1)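 Mutant clones made by CRISPR editing and their isogenic wild-type counterparts, from four leukaemia lines, were exposed to a single 10 µM dose of each library compound for 48 h. The supernatant was then removed and CellTiter-Glo luminescence was read. Viability was reported as percent of the on-plate vehicle control.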

Assay [2] concerns MARIMO. Put shortly: as §1
Assay [3] deals with MOLM14. Put shortly:
as §1

Assay [4] has as its system OCI-AML2. The method, boiled down: as §1

As a reminder, the cell viability is a read-out of living cells in per cent, often relative to untreated cells. `CCN(CC)c1ccc2cc(C(=O)O)c(=O)oc2c1` [7-(Diethylamino)coumarin-3-carboxylic acid]: the cell viability was 112% and 101% in assay [1] (SRSF2 genotype: SRSF2 P95H/wt); 105% in assay [1] (SRSF2 genotype: SRSF2 wt/wt); 95.4% in assay [2] (SRSF2 genotype: SRSF2 P95H/wt); 108% in assay [2] (SRSF2 genotype: SRSF2 wt/wt); 98% in assay [3] (SRSF2 genotype: SRSF2 P95H/wt); 110% in assay [3] (SRSF2 genotype: SRSF2 wt/wt). Moreover, the values for the cell viability in assay [4] (SRSF2 genotype: P95H/wt) and in assay [4] (SRSF2 genotype: wt/wt) were 100% and 103%, respectively.
As for `OC(c1cc(C(F)(F)F)nc2c(C(F)(F)F)cccc12)C1CCCCN1` (configuration not stated) [Mefloquine HCl], the cell viability was 0.97% and 1.02% in assay [1] (SRSF2 genotype: SRSF2 P95H/wt); 0.97% in assay [1] (SRSF2 genotype: SRSF2 wt/wt); 0.56% in assay [2] (SRSF2 genotype: SRSF2 P95H/wt); 0.87% in assay [2] (SRSF2 genotype: SRSF2 wt/wt); 0.48% in assay [3] (SRSF2 genotype: SRSF2 P95H/wt); 0.44% in assay [3] (SRSF2 genotype: SRSF2 wt/wt). Moreover, the results for the cell viability in assay [4] (SRSF2 genotype: P95H/wt) and in assay [4] (SRSF2 genotype: wt/wt) were 0.35% and 1.68%, respectively.
Regarding `CN1CC[C@@H](c2c(O)cc(O)c3c(=O)cc(-c4ccccc4Cl)oc23)[C@@H]1CO`, the cell viability in assay [1] (SRSF2 genotype: SRSF2 P95H/wt) was 5.12% and 15.8%; in assay [1] (SRSF2 genotype: SRSF2 wt/wt), 7.55%; in assay [2] (SRSF2 genotype: SRSF2 P95H/wt), 7.83%; in assay [2] (SRSF2 genotype: SRSF2 wt/wt), 3.59%; in assay [3] (SRSF2 genotype: SRSF2 P95H/wt) it was 2.24%; in assay [3] (SRSF2 genotype: SRSF2 wt/wt), 0.71%. In addition, the cell viability in assay [4] (SRSF2 genotype: P95H/wt) was determined as 1.64%; in assay [4] (SRSF2 genotype: wt/wt), 13.3%.
Regarding `Cc1cc(=O)oc2c(C=O)c(O)ccc12`, the cell viability was 110% and 118% in assay [1] (SRSF2 genotype: SRSF2 P95H/wt); 112% in assay [1] (SRSF2 genotype: SRSF2 wt/wt); 99% in assay [2] (SRSF2 genotype: SRSF2 P95H/wt); 97.4% in assay [2] (SRSF2 genotype: SRSF2 wt/wt); 94.8% in assay [3] (SRSF2 genotype: SRSF2 P95H/wt); 109% in assay [3] (SRSF2 genotype: SRSF2 wt/wt). Also, the cell viability in assay [4] (SRSF2 genotype: P95H/wt) came out at 92.5%; in assay [4] (SRSF2 genotype: wt/wt), 98.3%.
In the case of `CC(C)n1nc(-c2ccc(NC(=O)Nc3cc(C(F)(F)F)ccc3F)cc2)c2c(N)ncnc21`, the cell viability in assay [1] (SRSF2 genotype: SRSF2 P95H/wt) was 26.5% and 30.8%; in assay [1] (SRSF2 genotype: SRSF2 wt/wt) it was 19%; in assay [2] (SRSF2 genotype: SRSF2 P95H/wt), 8.66%; in assay [2] (SRSF2 genotype: SRSF2 wt/wt), 4.51%; in assay [3] (SRSF2 genotype: SRSF2 P95H/wt), 1.98%; in assay [3] (SRSF2 genotype: SRSF2 wt/wt), 0.7%. Also, the figures for the cell viability in assay [4] (SRSF2 genotype: P95H/wt) and in assay [4] (SRSF2 genotype: wt/wt) were 2.08% and 8.47%, respectively.
On to `CN(C)/N=N/c1[nH]cnc1C(N)=O` [Dacarbazine (DTIC-Dome)], for which the cell viability in assay [1] (SRSF2 genotype: SRSF2 P95H/wt) was 117% and 112%; in assay [1] (SRSF2 genotype: SRSF2 wt/wt), 110%; in assay [2] (SRSF2 genotype: SRSF2 P95H/wt) it was 108%; in assay [2] (SRSF2 genotype: SRSF2 wt/wt) it was 107%; in assay [3] (SRSF2 genotype: SRSF2 P95H/wt), 97.6%; in assay [3] (SRSF2 genotype: SRSF2 wt/wt), 108%. In addition, the cell viability in assay [4] (SRSF2 genotype: P95H/wt) worked out at 107%; in assay [4] (SRSF2 genotype: wt/wt), 112%.
With `COc1ccc(-c2cc(=O)c3c(O)c(OC)c(O)cc3o2)cc1OC` [Eupatilin], the cell viability in assay [1] (SRSF2 genotype: SRSF2 P95H/wt) is 101% and 99.5%; in assay [1] (SRSF2 genotype: SRSF2 wt/wt) it was 97%; in assay [2] (SRSF2 genotype: SRSF2 P95H/wt), 92.3%; in assay [2] (SRSF2 genotype: SRSF2 wt/wt), 98.2%; in assay [3] (SRSF2 genotype: SRSF2 P95H/wt), 48.7%; in assay [3] (SRSF2 genotype: SRSF2 wt/wt), 60.2%. Moreover, the cell viability in assay [4] (SRSF2 genotype: P95H/wt) stood at 69.4%; in assay [4] (SRSF2 genotype: wt/wt), 71.2%.
Regarding `CC(C)=C[C@H]1C[C@](C)(O)[C@@H]2[C@H]3CC[C@@H]4[C@@]5(C)CC[C@H](OC6OC[C@H](O)[C@H](O[C@@H]7O[C@H](CO[C@@H]8O[C@H](CO)[C@@H](O)[C@H](O)[C@H]8O)[C@@H](O)[C@H](O)[C@H]7O[C@@H]7OC[C@@H](O)[C@H](O)[C@H]7O)[C@H]6O[C@@H]6O[C@@H](C)[C@H](O)[C@@H](O)[C@H]6O)C(C)(C)[C@@H]5CC[C@@]4(C)C34CO[C@@]2(C4)O1` (some centres not stated) [Jujuboside A], the cell viability was 109% and 107% in assay [1] (SRSF2 genotype: SRSF2 P95H/wt); 102% in assay [1] (SRSF2 genotype: SRSF2 wt/wt); 101% in assay [2] (SRSF2 genotype: SRSF2 P95H/wt); 104% in assay [2] (SRSF2 genotype: SRSF2 wt/wt); 109% in assay [3] (SRSF2 genotype: SRSF2 P95H/wt); 102% in assay [3] (SRSF2 genotype: SRSF2 wt/wt). The cell viability in assay [4] (SRSF2 genotype: P95H/wt) turned out to be 91.6%; in assay [4] (SRSF2 genotype: wt/wt), 101%.
In the case of `CCOC(=O)c1ccc(NC(=O)O[C@H]2[C@H](OC(=O)Nc3ccc4c(c3)OCO4)[C@@H](OC(=O)Nc3ccc4c(c3)OCO4)[C@@H](OC)O[C@@H]2CO)cc1`, the cell viability in assay [1] (SRSF2 genotype: SRSF2 P95H/wt) was 89.5% and 99.2%; in assay [1] (SRSF2 genotype: SRSF2 wt/wt), 93.3%; in assay [2] (SRSF2 genotype: SRSF2 P95H/wt) it was 103%; in assay [2] (SRSF2 genotype: SRSF2 wt/wt), 106%; in assay [3] (SRSF2 genotype: SRSF2 P95H/wt), 100%; in assay [3] (SRSF2 genotype: SRSF2 wt/wt) it was 101%. In addition, the cell viability in assay [4] (SRSF2 genotype: P95H/wt) amounted to 99.3%; in assay [4] (SRSF2 genotype: wt/wt) it was 103%.
